This excerpt belongs to a sample that is enriched for the strongest signals.

Test in all cases: glycan array binding signal (z-score within array); higher = stronger binding
Holding throughout (conditions): glycan notation: IUPAC condensed, linker removed

In assay [1] the target is Fuc(a1-2)Gal(b1-3)GalNAc(b1-3)Gal(a1-4)Gal(b1-4)Glc. The method in brief:
(§1)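 Glycan array binding is given as a within-array Z-score, which can be read as non-binding when negative. The arrays, 3228 of them, came from the Consortium for Functional Glycomics database and were retained only where the protein sequence was available. Z-scores were averaged across arrays of the same protein sequence at different concentrations or buffers and across linkers.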

Another assay deals with Gal(a1-3)Gal. The method in brief:
as §1

The target in assay [2] is Gal(b1-4)GlcNAc(b1-3)GalNAc. The essentials:
as §1

The target of assay [3] is Man(a1-2)Man(a1-3)[Man(a1-2)Man(a1-6)]Man(a1-6)[Man(a1-3)[Man(a1-6)]Man(a1-6)]Man(b1-4)GlcNAc(b1-4)GlcNAc. The essentials:
as §1

In assay [4] the target is Man(a1-2)Man(a1-6)[Man(a1-3)]Man(a1-6)[Man(a1-2)Man(a1-2)Man(a1-3)]Man(b1-4)GlcNAc(b1-4)GlcNAc. The method in brief:
as §1

Assay [5] concerns the target Neu5Ac(a2-3)[GalNAc(b1-4)]Gal(b1-4)GlcNAc. The method in brief:
as §1

Assay [6] addresses Neu5Gc(a2-3)Gal(b1-3)GlcNAc. The method in brief: as §1

B1: FBG1 (Homo sapiens), Q9UK22 (protein)
chain: MDGDGDPESVGQPEEASPEEQPEEASAEEERPEDQQEEEAAAAAAYLDELPEPLLLRVLAALPAAELVQACRLVCLRWKELVDGAPLWLLKCQQEGLVPEGGVEEERDHWQQFYFLSKRRRNLLRNPCGEEDLEGWCDVEHGGDGWRVEELPGDSGVEFTHDESVKKYFASSFEWCRKAQVIDLQAEGYWEELLDTTQPAIVVKDWYSGRSDAGCLYELTVKLLSEHENVLAEFSSGQVAVPQDSDGGGWMEISHTFTDYGPGVRFVRFEHGGQDSVYWKGWFGARVTNSSVWVEP
B1: the “glycan array binding signal (z-score)” value in assay [1] was 0.049; with Gal(a1-3)Gal it was -0.252; in assay [2], 5.13; in assay [3], 4.33; in assay [4], 4.93; in assay [5], -0.217. Besides, the “glycan array binding signal (z-score)” value in assay [6] was -0.177.

These data come from the supplement of paper PMC8728848.
